Source: PubChem
In the library only some 6% were active in any assay of this set; here they are far more common.
D3 ag = activates the human D3 dopamine receptor | P35462 | D3R DiscoveRx beta-arrestin cells, luminescence, 90 min | max activation, % | 410,000 compounds, 0.58% hits; in the data active = max activation above about 30%
Target sequence (P35462 whole entry, looked up): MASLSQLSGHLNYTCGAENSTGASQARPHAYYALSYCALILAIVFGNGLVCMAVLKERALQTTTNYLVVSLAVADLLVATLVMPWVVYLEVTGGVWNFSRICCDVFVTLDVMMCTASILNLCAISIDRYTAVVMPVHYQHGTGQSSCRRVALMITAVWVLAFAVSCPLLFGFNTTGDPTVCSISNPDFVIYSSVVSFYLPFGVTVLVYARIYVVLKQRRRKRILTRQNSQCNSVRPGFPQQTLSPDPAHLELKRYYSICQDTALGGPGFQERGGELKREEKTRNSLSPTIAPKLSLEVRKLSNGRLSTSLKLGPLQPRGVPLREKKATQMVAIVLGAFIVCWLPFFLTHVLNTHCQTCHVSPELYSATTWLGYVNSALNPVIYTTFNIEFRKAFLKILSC
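Agonist-mode cell screen: cells plated at 1500/well and incubated overnight at 37 °C, then exposed to library compounds for 90 min at 37 °C. Detection reagent was added for 30–60 min at room temperature, and luminescence was read.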
D1 antag = antagonists of human D1 dopamine receptor; HEK293 TREx D1 cells, calcium flux, dopamine EC80; active compounds read low; 360,000 compounds, 3.2% hits; P21728; activity change, negative = inhibition, % at 10 µM; in the data active = activity change below about -30%
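Tetracycline-induced HEK293 Trex D1 cells, force-coupled to calcium, dye-loaded; compounds added and read 180 s, then EC80 dopamine added and calcium flux tracked kinetically another 180 s.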
D1 potentiator = potentiators of human D1 dopamine receptor; P21728; potentiation, % at 10 µM; HEK293 TREx D1 cells, calcium flux, dopamine EC20 potentiation; AID 504651; 360,000 compounds, 0.036% hits; in the data active = potentiation above about 30%
D1 agonist = activates the human D1 dopamine receptor. AID 504660. activation, % at 2 µM. HEK293 T-REx D1 cells, calcium flux, agonist mode. 360,000 compounds, 1% hits. P21728; in the data active = activation above about 30%
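Agonism was scored from calcium flux recorded over 180 s (1 read/s) after pintool compound addition, following a 10-cycle baseline. Cells were inducible force-coupled HEK293 TREx D1, plated overnight at 30 C and loaded with no-wash calcium dye.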
DRD3 antagonist = antagonists of human D3 dopamine receptor. P35462. D3R cells, DiscoveRx beta-arrestin luminescence, antagonist mode; active compounds read low. max response, negative = inhibition, %. 360,000 compounds, 2.5% hits. AID 652054; in the data active = max response below about -50%; inconclusive = no clear call, values can overlap the other calls
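Cells plated overnight at 1500 cells/well, then exposed to library compounds with dopamine controls for 90 minutes at 37 degrees C. DiscoveRx reagent added for 30–60 minutes at room temperature; luminescence read, quantitative HTS format.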
A number is an active result; - = inactive; ? = inconclusive; . = no result shown; ! = not confirmed by another sample.

SMILES | D3 ag | D1 antag | D1 potentiator | D1 agonist | DRD3 antagonist
Cc1c2cc(O)c(=O)cc-2oc2cc(O)c(O)cc12 | - | - | - | 33.8! | -
COc1ccc(OC)c(NC(=O)c2oc3c(c2C)-c2nn(Cc4ccc(Cl)cc4)cc2CC3)c1 | - | - | - | - | .
CCCCCc1cc(=O)oc2c(C(CCN3CCN(c4ccccc4)CC3)c3ccc4c(c3)OCO4)c(OC)cc(OC)c12 (configuration not stated) | - | -31 | - | - | -69
O=C1CC(c2cccc(O)c2)c2c(nc(SCc3ccccc3F)[nH]c2=O)N1 (configuration not stated) | - | - | - | - | .
COc1ccc(C(=O)Nc2ccccc2C(=O)NC(C(=O)NCc2ccco2)C(C)C)cc1 (configuration not stated) | - | - | - | - | -61
CCOC(=O)C1CCCN(c2ncnc3c2cnn3-c2ccc(C)c(Cl)c2)C1 (configuration not stated) | - | -34 | - | - | .
Cc1c(C(=O)N2CCOCC2)oc2c1-c1nn(CC(=O)NCc3ccccc3)cc1CC2 | - | - | - | - | .
CCCc1cc(=O)[nH]c(Nc2cc(Cl)cc(Cl)c2)n1 | - | - | - | - | .
COc1cc(/C=C2/SC(=S)N(Cc3ccccc3)C2=O)ccc1O | - | - | - | 102 | -61
CCc1cccc(NC(c2ccccc2)c2nnc(-c3ccccc3F)o2)c1 (configuration not stated) | - | - | - | - | .
COc1ccc(C(=O)c2cn(Cc3cccc(C)c3)c3cc4c(cc3c2=O)OCCO4)cc1OC | - | - | - | - | .
COc1ccc(/C=C/CN2CCCC(CO)(Cc3cccc(Cl)c3)C2)cc1 (configuration not stated) | - | - | - | - | -59.7
Cc1ccc(NC(=O)CCCN2C(=O)COc3ccc(C)cc32)c(Cl)c1 | - | - | - | - | .
O=[N+]([O-])c1ccc(O)c(Nc2c([N+](=O)[O-])ccc3nonc23)c1 | - | -49 | - | - | ?
CCOc1ccc(OCC(=O)NCCS(=O)(=O)N2CCN(c3ccc(F)cc3)CC2)cc1 | 38! | - | - | - | -
S=C(NCCc1cccc(Cl)c1)NC1CCCCC1 | - | -38 | - | - | -
O=C1[C@@H]2Cc3c([nH]c4ccccc34)C(c3cccc([N+](=O)[O-])c3)N2C(=O)CN1CCCO (some centres not stated) | - | - | - | - | -58
Cc1ccc(OCCCCN2CCCC(C)C2)c([N+](=O)[O-])c1 (configuration not stated) | - | . | - | - | -80
COc1ccc(C(CNC(=O)CCNS(=O)(=O)c2ccc(Br)cc2)N2CCCC2)cc1 (configuration not stated) | - | -63 | - | 48 | -50
Cc1cc(C)c2c(N)c(C(=O)Nc3cccc(C)c3C)sc2n1 | 92 | -31 | - | - | -
COc1cc(/C=N/NC(=O)COc2cccc(F)c2)ccc1OS(=O)(=O)c1ccc(C)cc1 | - | - | - | - | -53
CC1CCc2c(nc3nc[nH]n3c2=O)C1 (configuration not stated) | - | - | - | - | -53
COc1ccc2c(c1)C1(C)CC(C)(C)N2C(=O)N1c1ccccc1 (configuration not stated) | - | - | - | 55.8 | -
O=C(CCN1CCCCCC1)Nc1cccc(Cl)c1 | - | - | - | - | -143
Cn1cc(S(=O)(=O)CC(=O)N2CCCc3ccccc32)c2ccccc21 | - | -84.2 | . | - | -
SMILES | D3 ag | D1 antag | D1 potentiator | D1 agonist | DRD3 antagonist
CC(Oc1ccccc1)C(=O)Nc1ccccc1C(=O)OCc1cc(=O)n2nc(C(C)C)sc2n1 (configuration not stated) | - | - | - | - | .
Cc1ccc(Oc2ccc(NC(=O)C3=CC=CN4CCS(=O)(=O)N=C34)cc2)cc1 | - | - | - | 32 | -
Cc1oc2c(C)c3oc(=O)c(CCC(=O)N4C[C@H]5C[C@@H](C4)c4cccc(=O)n4C5)c(C)c3cc2c1C | - | - | - | - | -
CCc1ccc(NC(=O)CN2C(=O)C(c3ccc(C)cc3)=NC23CCCCC3)cc1 | - | - | - | - | .
N#Cc1nc(COc2ccc(Br)cc2)oc1N1CCN(Cc2ccccc2)CC1 | - | - | - | - | -
O=Cc1coc2ccc3ccccc3c2c1=O | - | - | - | - | -
CCCOC(=O)c1ccccc1O | - | . | . | . | .
COc1ccc(C2OCC3(CO2)SC(=O)NC3=O)cc1 (configuration not stated) | - | -38 | - | - | -
CSc1ccc(/C=C/C(=O)c2ccc(NC(C)=O)cc2)cc1 | - | - | - | - | -
CCCc1cc(C(=O)Nc2ccc(C(=O)c3ccccc3)cc2)n(C)n1 | - | -32 | - | - | -
